Laboratory results as given in PubChem BioAssay AID1159580 (chemical genetic matrix, 2015).
Values joined by “and” are separate entries in the source; they are usually repeats but may differ in a detail not shown here. Equal entries are not always repeated. In all, about 5,500 compounds went through this assay and about 2,000 (36%) were called active. About 18% were inconclusive and are not listed. Cut-off read from the data, not from the text of the source: active = normalized growth mostly below about 0.91 (no sharp cut-off); inconclusive = no clear call, values can overlap the other calls; inactive = mostly above about 0.92. The list shows a part of the results.

Assay: chemical genetic growth profiling, strain panel (AID 1159580);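 note: tested at 20 µM; growth read once vehicle control cultures reached saturation at 30 °C; 1 = growth at the plate median or of vehicle wells; lower values mean less growth of the strain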
Conditions: S. cerevisiae deletion strains, growth OD

Measured: normalized growth

CC(C)c1c(O)c(-c2cc3c(c(C(C)C)c2O)CCC2C(C)(C)CCC[C@]32C)cc2c1CCC1C(C)(C)CCC[C@]21C (stereo partly specified)
inactive: locus YAL013W, strain DEP1, active compounds read low 1.01 | locus YAL021C, strain ccr4, active compounds read low 0.987 | locus YAL026C, strain drs2, active compounds read low 0.988 | locus YAL030W, strain snc1, active compounds read low 0.996 | locus YBL061C, strain skt5, active compounds read low 0.991 | locus YBR009C, strain hhf1, active compounds read low 1.02 | locus YBR021W, strain FUR4, active compounds read low 1.03 | locus YBR023C, strain chs3, active compounds read low 0.992 | locus YBR171W, strain sec66, active compounds read low 0.976 | locus YBR229C, strain ROT2, active compounds read low 1.02 | locus YBR231C, strain swc5, active compounds read low 0.99 | locus YBR279W, strain paf1, active compounds read low 0.99 | locus YCL011C, strain gbp2, active compounds read low 0.983 | locus YCL016C, strain dcc1, active compounds read low 0.976 | locus YCL029C, strain bik1, active compounds read low 1.02 | locus YCL061C, strain MRC1, active compounds read low 0.982 | locus YCL069W, strain vba3, active compounds read low 0.998 | locus YCR088W, strain abp1, active compounds read low 1 | locus YDL005C, strain med2, active compounds read low 0.964 | locus YDL035C, strain GPR1, active compounds read low 1.02 | locus YDL040C, strain nat1, active compounds read low 0.991 | locus YDL074C, strain BRE1, active compounds read low 1.02 | locus YDL101C, strain DUN1, active compounds read low 1.01 | locus YDL134C, strain PPH21, active compounds read low 1.01 | locus YDL185W, strain tfp1, active compounds read low 1.04 | locus YDL192W, strain arf1, active compounds read low 1.03 | locus YDR001C, strain nth1, active compounds read low 0.984 | locus YDR069C, strain doa4, active compounds read low 0.982 | locus YDR101C, strain arx1, active compounds read low 1.01 | locus YDR137W, strain rgp1, active compounds read low 0.982 | locus YDR150W, strain NUM1, active compounds read low 1.02 | locus YDR159W, strain sac3, active compounds read low 0.986 | locus YDR162C, strain NBP2, active compounds read low 1.02 | locus YDR195W, strain ref2 0.938 | locus YDR297W, strain sur2, active compounds read low 0.985 | locus YDR318W, strain mcm21, active compounds read low 1.02 | locus YDR334W, strain swr1, active compounds read low 0.972 | locus YDR335W, strain msn5, active compounds read low 0.986 | locus YDR388W, active compounds read low 1.01 | locus YDR392W, strain spt3, active compounds read low 0.982 | locus YDR502C, strain sam2, active compounds read low 1.01 | locus YEL003W, strain gim4, active compounds read low 0.995 | locus YEL037C, strain rad23, active compounds read low 0.99 | locus YEL061C, strain CIN8 (second series), active compounds read low 0.993 | locus YEL061C, strain CIN8, active compounds read low 1.01 | locus YER015W, strain faa2, active compounds read low 0.985 | locus YER016W, strain bim1, active compounds read low 0.972 | locus YER110C, active compounds read low 1.02 | locus YER111C, strain swi4, active compounds read low 0.992 | locus YER155C, strain BEM2 (second series), active compounds read low 0.992 | locus YER155C, strain BEM2, active compounds read low 1.01 | locus YER167W, strain BCK2, active compounds read low 1.03 | locus YFR010W, strain ubp6, active compounds read low 1.01 | locus YGL078C, strain dbp3, active compounds read low 1.01 | locus YGL086W, strain mad1, active compounds read low 1.02 | locus YGL167C, strain pmr1, active compounds read low 0.993 | locus YGL173C, strain kem1, active compounds read low 0.972 | locus YGL227W, strain vid30, active compounds read low 0.982 | locus YGL240W, strain doc1, active compounds read low 0.988 | locus YGL248W, strain PDE1, active compounds read low 1.02 | locus YGL253W, strain hxk2, active compounds read low 0.985 | locus YGR078C, strain PAC10, active compounds read low 1.01 | locus YGR135W, strain pre9, active compounds read low 1.01 | locus YGR229C, strain SMI1, active compounds read low 1.01 | locus YGR252W, strain gcn5, active compounds read low 1.06 | locus YHR013C, strain ard1, active compounds read low 0.947 | locus YHR027C, strain rpn1, active compounds read low 0.985 | locus YHR030C, strain SLT2, active compounds read low 1.01 and 0.972 | locus YHR079C, strain IRE1 (second series), active compounds read low 1.01 | locus YHR079C, strain IRE1, active compounds read low 0.965 | locus YHR094C, strain hxt1, active compounds read low 1.02 | locus YHR129C, strain ARP1, active compounds read low 1 | locus YHR142W, strain chs7, active compounds read low 0.986 | locus YHR200W, strain rpn10, active compounds read low 1.02 | locus YIL066C, strain RNR3, active compounds read low 1.02 | locus YIL073C, strain SPO22, active compounds read low 1.08 | locus YIL125W, strain kgd1, active compounds read low 1.02 | locus YIR030C, strain dcg1, active compounds read low 1.01 | locus YJL092W, strain hpr5, active compounds read low 0.979 | locus YJL095W, strain BCK1 (second series), active compounds read low 0.997 | locus YJL095W, strain BCK1, active compounds read low 1.01 and 1 | locus YJL115W, strain asf1, active compounds read low 0.956 | locus YJL129C, strain trk1, active compounds read low 0.988 | locus YJL134W, strain LCB3, active compounds read low 1.01 | locus YJL154C, strain vps35, active compounds read low 0.985 | locus YJL164C, strain tpk1, active compounds read low 0.994 | locus YJL166W, strain qcr8, active compounds read low 0.997 | locus YJL168C, strain set2, active compounds read low 1.02 | locus YJL187C, strain SWE1 (second series), active compounds read low 1.01 | locus YJR043C, strain POL32, active compounds read low 1.03 | locus YJR066W, strain TOR1, active compounds read low 0.945
